The values below come from PubChem BioAssay (EPA / NIEHS).

The structures appear in SMILES notation. Calls of active or inactive are those of the source. How the source made its calls: active means hit-call score of the fitted dose curve at least 0.9, where 1 is the maximum; inactive means score below 0.9.

Read-out in this experiment: CYP4A11 (gene 1579)
Put plainly: LTEA_HepaRG_CYP4A11: Life Technologies and Expression Analysis (LTEA) Assay for CYP4A11 using HepaRG (AID 2283486). The conditions noted are these: mRNA level, 48 h; actives raise or lower the signal. The protocol:
LTEA_HepaRG is a cell based, multiplexed-readout assay that uses HepaRG, a human liver cell line, with measurements taken at 48 hours after chemical dosing on a 96-well plate.LTEA_HepaRG_CYP4A11 is one of 102 assay component(s) measured in the LTEA HepaRG cell culture assay. It is a marker of NR mediated metabolism.Data from the assay component LTEA_HepaRG_CYP4A11 was analyzed into 1 endpoint. This assay endpoint, LTEA_HepaRG_CYP4A11, was analyzed with bidirectional fitting relative to DMSO as the negative control and baseline of activity. Using a type of inducible reporter, measures of mRNA induction for gain or loss-of-signal activity can be used to understand regulation of transcription factor activity. To generalize the intended target to other relatable targets, this assay endpoint is annotated to the cyp intended target family, where the subfamily is xenobiotic metabolism.
A total of 1060 chemcials from the ToxCast library were tested in eight-point concentration-response experiments. Cell culture and cytotoxicity assays were conducted at Thermo Fisher Scientific's Custom Services facility (Madison, WI). A single lot of human HepaRG cells (Thermo Fisher Scientific, Frederick, MD) was used for the cell culture experiments. 96-well format collagen type I coated plates of human HepaRG cells were prepared using established methods. Briefly, cryopreserved HepaRG cells were thawed, plated at a density of approximately 100,000 cells/well in HepaRG Thaw, Plate, and General Purpose media (HPRG770, Thermo Fisher Scientific), and incubated for 48 hours. 0.5% DMSO was selected as vehicle control to balance the requisite need of DMSO in HepaRG cultures to maintain differentiation (for example, baseline metabolism, proportions of hepatocytes vs. cholangiocytes), while enabling further hepatic receptor pathway activation (for example, PXR and CAR) in response to chemical exposure. 48 hours after plating, the culture medium was replaced with HepaRG Serum-Free Incudtion Media. Cells were exposed to each test chemical in duplicate and maintained in CO2 incubators for another 48 hours. Chemical plates were thawed to room temperature and 200x concentrations of treatment groups were prepared. 8-point conentration-reponse curves were made with the highest exposure at 100 uM, followed by half-log dilutions, all in 0.5% DMSO. Each test plate contained variouse controls, induction positive controls (1mM phenobarbital), cytotoxicity positive controls ([…] aflatoxin B1), vehicle controls (0.5% DMSO), and total lysis controls (0.5% DMSO). Cell morphology images were taken using an Essen IncuCyte FLR automated microscope, with six 96-well plates imaged in about 24 minutes. Images were captured and exported and JPEG files. Spent culture media was transfered to black-well plates for the LDH assay, and remaining media was sorted at -80 C for later use. Cells were treated with RLT buffer and frozen until shipped for gene expression analysis. Total RNA was isolated from the cell suspension in 75 uL of Buffer RLT (Qiagen, Germantown, MD 20874) by Quintiles/Expression Analysis (Durham, NC) using a custom isolation procedure. Total RNA from each plate well was transferred to a preamplification plate. Fluidigm's 96.96 Dynamic ArrayTM (Fluidigm, Amsterdam, the Netherlands) technology was used for gene expression analyses by quantitative reverse transcription polymerase chain reaction (qRT-PCR, performed by Quintiles/Expression Analysis, Durham, NC)89. Standard TaqManTM Assays (Applied Biosystems/ThermoFisher Scientific, Foster City, CA) were used to assess the expression of 93 genes selected based on their selectivity and sensitivity to important hepatic receptors known to be modulated by environmental chemicals; importance in human hepatocyte functionality; and hepatotoxicity. […]
One may read the AC50 as the concentration at which the activity in the assay is half-maximal. On to `OCC(CO)(CBr)CBr`, for which the AC50 was 0.411 µM (active).

Regarding `CCCCC(CC)C(=O)O` (stereo unspecified), the outcome was inactive. As to `CN(Cc1cnc2nc(N)nc(N)c2n1)c1ccc(C(=O)N[C@@H](CCC(=O)O)C(=O)O)cc1`, the call was inactive.

On to `O=C(CCCN1CCC(O)(c2ccc(Cl)cc2)CC1)c1ccc(F)cc1`, for which the AC50 was 73.5 µM (active). For the compound `CCCCC=O`, the call was inactive. On the same count and under the same terms, with `CC(=O)Nc1ccc(O)cc1` the entry was “inactive”; with `CCCCCCCCCCCCCCC`, “inactive”. For `N=C(N)c1ccc(OCCCCCOc2ccc(C(=N)N)cc2)cc1`, the AC50 was 3.02 µM (active).

Consider `Cc1[nH]nc2c1N=C(c1ccccc1Cl)c1cc([N+](=O)[O-])ccc1N2`, for which the AC50 was 5.26 µM (active).

With `O=C1NS(=O)(=O)c2ccccc21`, the result was inactive. `CCC(C)c1ccccc1O` (stereo unspecified): the compound was called inactive.
